hcDAF12 agonist = activates DAF-12 receptor from parasite H. contortus; HEK293 hcDAF-12 lit1-tk-luc reporter, luminescence; 0% DMSO, 100% Δ7-dafachronic acid; activation, % at 6.8 µM; hit rate 1.4% among 370,000; AID 652067;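 active means activation above the mean of all tested compounds plus 3 SD, cut at about 5.5% in these data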;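 further: 100% = response to 3 µM Δ7-dafachronic acid high control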
DAX1 inh-1 = NR0B1 (DAX1) inhibition; hit rate 0.99% among 340,000; inhibition, % at 6.75 µM; P51843; HEK293 Gal4-DAX1 luciferase reporter, luminescence; AID 504766;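 active means inhibition above the mean over all tested compounds plus 3 SD, cut at about 4.2% in these data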;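 further: 0% = DAX1-transfected cells with DMSO and 100% = empty-vector control cells with DMSO; inhibition shows as a rise in luminescence from relieved DAX1 repression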
ssDAF12 agonist = activators of S. stercoralis DAF-12 nuclear receptor | HEK293 ssDAF-12/GRIP1 lit1-tk-luc reporter, luminescence; % of 3 µM dafachronic acid response | activation, % at 6.8 µM | hit rate 1% among 370,000;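 active means activation above the mean over all tested compounds plus 3 SD, cut at about 0.9% in these data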;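 further: 0% = DMSO-only wells and 100% = 3 µM delta7-dafachronic acid wells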
DAX1 inh-2 = blocks DAX1 repression of SF-1 activated StAR promoter. hit rate 1.1% among 370,000. HEK293T StAR-luciferase reporter, SF-1/DAX-1 repression relief. inhibition, % at 6.8 µM;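 active means inhibition above the mean over all tested compounds plus 3 SD, cut at about 3.6% in these data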;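 further: 0% = DAX-1 cells with DMSO and 100% = cells lacking DAX-1 with DMSO; higher inhibition means more luminescence from relief of DAX-1 repression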
hgDAF12 agonist = activates the H. glycines DAF-12 receptor ligand-binding domain; HEK293 GAL4-hgDAF12 UAS-luciferase reporter, agonist luminescence; normalized to butyrate control; activation, % at 6.8 µM; hit rate 1.8% among 370,000; AID 687014;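 active means activation above a cutoff set at the mean of all screened compounds plus 3 SD, cut at about 10% in these data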;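 further: 0% = DMSO wells and 100% = sodium butyrate wells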
hgDAF12 conf = confirmation of H. glycines DAF-12 agonists. hit rate 80% among 3,300. HEK293 GAL4-hgDAF12 luciferase reporter, agonist mode; percent of butyrate response. shares compounds with hgDAF12 agonist. activation, % at 6.8 µM;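 active means mean activation over triplicate wells above the hit cutoff derived from the earlier primary screen, cut at about 11% in these data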;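 further: 0% = DMSO low control and 100% = 2 mM sodium butyrate high control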
LXR ag 2 = activates human LXR-beta, counter-screen for DAF-12 agonists. shares compounds with hgDAF12 agonist. HEK293 Gal4-LXR luciferase reporter, 24 h. activation, % at 6.8 µM. 3,300 tested, under 10 active;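 active means mean activation of the triplicate above a set limit carried over from the primary screen, none filed active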
Target sequence (P55055 whole entry, looked up, the tested form may be a part): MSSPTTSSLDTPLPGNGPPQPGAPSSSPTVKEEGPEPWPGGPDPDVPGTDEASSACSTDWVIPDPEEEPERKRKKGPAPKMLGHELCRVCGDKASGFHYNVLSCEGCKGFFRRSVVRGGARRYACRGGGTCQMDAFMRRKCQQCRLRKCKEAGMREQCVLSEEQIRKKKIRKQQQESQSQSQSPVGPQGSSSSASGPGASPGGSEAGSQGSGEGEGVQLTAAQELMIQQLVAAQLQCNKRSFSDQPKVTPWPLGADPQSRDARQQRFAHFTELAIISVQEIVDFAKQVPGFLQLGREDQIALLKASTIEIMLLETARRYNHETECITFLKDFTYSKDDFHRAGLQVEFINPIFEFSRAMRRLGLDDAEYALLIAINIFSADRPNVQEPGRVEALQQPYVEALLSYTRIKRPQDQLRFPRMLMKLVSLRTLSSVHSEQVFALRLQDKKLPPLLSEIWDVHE
* hit, by the source's call; · = no result shown. Only some compounds are listed: those with a hit (about 4.1% of all), similar ones and a draw of the others.

SMILES	hcDAF12 agonist	DAX1 inh-1	ssDAF12 agonist	DAX1 inh-2	hgDAF12 agonist	hgDAF12 conf	LXR ag 2
C[N+]1(C)[C@H]2CC[C@H]1CC(OC(=O)C(O)c1ccccc1)C2 (stereo not given in full)	-1	·	-1	-1	-1	·	·
COc1ccccc1/C=N/Nc1nccnc1Cl	5.8*	1	0	3	14*	10*	0
O=C(Nc1nc2ccccc2s1)Nc1ccc(F)cc1F	6	3	0	1	14*	15*	1
O=C(N=C1N=C2C=CC=CN2Cc2ccccc21)c1ccc(S(=O)(=O)N2CCOCC2)cc1	3	4	0	4.1*	16*	12*	0
Cc1cccc2c1-c1sc(C(=O)Nc3nccs3)cc1CO2	1	0	0	3	19*	14*	1
CN(C)S(=O)(=O)c1cccc(C(=O)N=C2N=C3C=CC(Cl)=CN3Cc3ccccc32)c1	5	3	0	1	16*	7	0
Cc1ccc(C2=N/C(=C\N3CCCCC3)C(=O)O2)cc1	6.4*	3	0	2	14*	9	1
Cc1ccc(NC(=O)/C=C/c2ccc3c(c2)OCO3)nc1	5	1	-1	3	17*	13*	1
Cc1ccccc1OCCCCn1cnc2ccccc21	-3	-4	-2	-2	-5	·	·
COc1ccc(/C(N)=N/OC(=O)c2c(-c3ccccc3Cl)noc2C)cc1OC	-1	0	-1	-3	1	·	·
Cc1cc(NC(=O)c2ccc3c(c2)C(=O)N(CC(C)C)C3=O)no1	0	-2	0	0	0	·	·
COc1ccc(Cn2c(C)c(CC(=O)Nc3ccc(Oc4cccnc4)c(C)c3)c3ccccc32)cc1	1	·	0	-1	1	·	·
Cc1cc(C)n2nc(C(=O)Nc3nccs3)nc2n1	4	2	0	1	17*	12*	0
O=C(C[n+]1cc(Br)cc2ccccc21)c1ccccc1	3	0	0	0	1	·	·
Fc1ccc(Nc2nc(N3CCOCC3)nc(N3CCOCC3)n2)cc1	-2	1	-1	0	0	·	·
O=C(c1cc(Cl)ccc1F)N1CCCC(c2nc(-c3cccs3)no2)C1 (stereo not given)	-1	·	-1	0	3	·	·
O=Cc1c(OCc2ccccc2)ccc2ccccc12	2	0	0.9*	2	14*	9	0
CCc1cc2cc(C(=O)Nc3ccccc3F)sc2s1	6.4*	4	0	3	15*	18*	1
COCC(=O)N[C@H]1C[C@@H]2O[C@@H](CO)CC[C@@H]2O[C@@H]1CCc1ccc(-c2ccccc2)cc1	-2	·	-1	-1	1	·	·
O=C(NN=C1CCCC1)c1cccc(O)c1	3	1	1	3	14*	2	0
COC(=O)[C@]12C[C@H](CC(=O)NCc3cccs3)C(=O)N(Cc3ccc(Cl)cc3Cl)C1=C[C@H](COCc1ccccc1)O[C@@H]2C	1	·	-1	-1	-2	·	·
CCCCNc1ccc2c(c1)OC[C@H](Cc1ccccc1)NS2(=O)=O	-1	·	-2	1	1	·	·
C[C@@H]1ON(C)[C@H]2C[C@H]3c4[nH]c5cccc(-c6cccc(F)c6)c5c4CCN3C(=O)[C@@H]12	-1	·	-1	0	0	·	·
CCC(=O)Nc1cccc(-c2ccc(N3CCN(C)CC3)nn2)c1	·	1	·	·	·	·	·
COc1ccc(NC(=O)C2=Cc3cccc(OC)c3OC2)cc1	0	2	-1	2	15*	10	0
COc1ccc(C2=NOC(CNC(N)=S)C2)cc1 (stereo not given)	4	4.5*	1	2	13*	15*	1
Cc1nc2cc(NC(=O)c3ccc(Cl)cc3)ccc2n1C	4	0	0	2	13*	16*	1
COC(=O)[C@]12C[C@H](CC(=O)N3CCN(C(=O)C4CC4)CC3)C(=O)N(CCc3ccc(OC)c(OC)c3)C1=C[C@H](COCc1ccccc1)O[C@@H]2C	-1	·	-1	-1	0	·	·
CC(C)C(=O)Nc1nc2cc3c(cc2s1)OCCO3	4	-3	-1	1	13*	7	1
COc1ccc(-c2ccc(C(=O)C3CC3)cc2)cc1	3	2	0	2	15*	20*	1
